{"source": "PubChem BioAssay (Tox21)", "note": "Where “and” joins values, the source holds several entries; their conditions need not be identical. Equal values may be shown once. Records with an inconclusive call do not appear. Calls of active or inactive are those of the source. Calls come from the whole dose curve; as a rule, active = well fitted activation curve with a large enough effect in the repeat runs; inconclusive = weak or mixed curves; inactive = flat fitted curve, though single readings scatter. % is set by controls: 0 for no effect and ±100 for the full control effect; potency is the fitted concentration of half-maximal effect."}
{"test": "A CellTox Green Cytotoxicity Assay to monitor cytotoxicity in HEK293 cells - 24 hour (AID 1224875); note: nearly all actives have a fitted effect of over 45% in size", "details": "CellTox Green fluorescence; series mostly up to 76.8 µM; activity change: at the top concentration", "description": "National Center for Advancing Translational Sciences [NCATS]\nNIH Chemical Genomics Center [NCGC]\nU.S. Environmental Protection Agency [EPA]\nNational Institutes of Environmental Health Sciences [NIEHS]\nNational Toxicology Program [NTP]\nCell-based models are critical for drug discovery. Determining the natural cytotoxic effects resulting from test compounds is an essential research activity. A CellTox Green Cytotoxicity Assay to monitor cytotoxicity in real time of continues cell culture during 40 hours of the compound treatment was used to screen Tox21 10K library compounds in Hek293 cells. CellTox Green Cytotoxicity Assay is a nonlytic, homogeneous, biofluorescent method to measure cytotoxicity in cell culture after experimental manipulation. The assay system uses a proprietary asymmetric cyanine dye that is excluded from viable cells but preferentially stains the dead cell's DNA. […] Viable cells produce no appreciable increases in fluorescence. Therefore, the fluorescence signal produced by the binding interaction with dead cell DNA is proportional to cytotoxicity.\nThe mixture of Hek293 cell suspension and reagents were dispensed at 600cells/6 ul/well in 1536-well tissue culture treated black solid bottom plates using a Multidrop dispenser. After the assay plates were incubated at a 37 C/5% CO2 incubator for 5 hours, 23 nL of compounds dissolved in DMSO, positive and negative controls was transferred to the assay plate by a pintool work station. The plates were incubated at 37 C for 40 hours. The fluorescence intensity were measured at 0h, 8h, 16h, 24h, 32h and 40h time points using ViewLux plate reader during compound treatment."}
{"smiles": "CN1C[C@H](C(=O)N[C@]2(C)O[C@@]3(O)[C@@H]4CCCN4C(=O)[C@H](Cc4ccccc4)N3C2=O)C=C2c3cccc4[nH]cc(c34)C[C@H]21", "Potency": "inactive"}
{"smiles": "NP(N)(=O)NC(=O)c1ccc(F)cc1", "activity change": "-1.14% [at 35.3 µM, stronger effect = higher value] (inactive)"}
{"smiles": "CC(C)OC(=O)Cc1ccccc1", "activity change": "-1.05% (inactive)"}
{"smiles": "C=CCOC(=O)C(C)(C)OC(=O)c1cc(-n2c(=O)cc(C(F)(F)F)n(C)c2=O)ccc1Cl", "activity change": "-18.2% (inactive)"}
{"smiles": "O=P(OCC(Br)CBr)(OCC(Br)CBr)OCC(Br)CBr", "note": "(stereo not given)", "Potency": "inactive"}
{"smiles": "COc1ccccc1N1CCNCC1", "activity change": "-15.3% [at 35.3 µM, stronger effect = higher value] (inactive)"}
{"smiles": "Oc1cccc(Cl)c1", "activity change": "-18.9% (inactive)"}
{"smiles": "O=S(=O)(Cl)Cl", "activity change": "-2.35% (inactive)"}
{"smiles": "CCCCCl", "activity change": "-9.35% (inactive)"}
{"smiles": "COP(=O)(OC)OC(Br)C(Cl)(Cl)Br", "note": "(stereo not given)", "Potency": "inactive"}
{"smiles": "C[N+](C)(C)CCOC(=O)C(O)(c1ccccc1)c1ccccc1", "activity change": "-10.7% [at 35.3 µM, stronger effect = higher value] (inactive)"}
{"smiles": "Cc1cccc(C)c1NC1=NCCCS1", "activity change": "-11.3% [at 35.3 µM, stronger effect = higher value] (inactive)"}
{"smiles": "CCCCCCCCCCCC[N+](C)(C)CCOc1ccccc1", "Potency": "17.4 µM (active) and 23.9 µM (active)"}
{"smiles": "OC[P+](CO)(CO)CO", "Potency": "inactive"}
{"smiles": "C=C(Cl)Cl", "activity change": "3.85% (inactive)"}
{"smiles": "CCC1CCC(=O)O1", "note": "(stereo not given)", "activity change": "0.964% (inactive)"}
{"smiles": "Cc1nnc(-c2ccccc2)c(=O)n1N", "activity change": "-11.3% (inactive)"}
{"smiles": "C1CCNCC1", "activity change": "10.9% (inactive)"}
{"smiles": "C[C@H]1O[C@H](OC2[C@@H](O)[C@@H](O)C(O)[C@H](O)[C@H]2O)[C@@H](N)C[C@@H]1N=C(N)C(=O)O", "note": "(stereo not given in full)", "activity change": "0.694% (inactive)"}
{"smiles": "CN1CC[C@]23c4c5ccc(O)c4O[C@H]2[C@@H](O)CC[C@H]3[C@H]1C5", "activity change": "-9.26% (inactive)"}
{"smiles": "CCC(=O)O[C@@H]1C=C2CCC3C(CCC4(C)C3CC[C@@H]4OC(=O)CC)C2CC1", "note": "(stereo not given in full)", "activity change": "19.4% [at 35.3 µM, stronger effect = higher value] (inactive)"}
{"smiles": "CC(C)C1(C)N=C(c2ncccc2C(=O)O)NC1=O", "note": "(stereo not given)", "activity change": "-0.74% (inactive)"}
{"smiles": "O=C([O-])c1ccccn1.O=C([O-])c1ccccn1.O=C([O-])c1ccccn1.[Cr+3]", "activity change": "13.9% (inactive)"}
{"smiles": "CCCCCCCCCCCCN(C)C", "activity change": "-8.85% (inactive)"}
{"smiles": "O=C(O)c1ccc(=O)[nH]c1", "activity change": "-5.98% [at 35.3 µM, stronger effect = higher value] (inactive)"}
{"smiles": "COC1CC(=C(c2cccs2)c2cccs2)C[N+](C)(C)C1", "note": "(stereo not given)", "activity change": "-16.7% [at 35.3 µM, stronger effect = higher value] (inactive)"}
{"smiles": "CCOC(C(=O)OCCN(C)C)(c1ccccc1)c1ccccc1", "activity change": "-0.265% [at 35.3 µM, stronger effect = higher value] (inactive)"}
{"smiles": "CN(C)C(=O)Nc1cccc(OC(=O)NC(C)(C)C)c1", "activity change": "10% (inactive)"}
{"smiles": "Nc1cc(Cl)cc(C(=O)O)c1Cl", "Potency": "inactive"}
{"smiles": "CCOC(=O)c1cncn1C(C)c1ccccc1", "note": "(stereo not given)", "activity change": "1.07% [at 35.3 µM, stronger effect = higher value] (inactive)"}
{"smiles": "Cc1ccc2c(C)cccc2c1", "activity change": "18.4% (inactive)"}
{"smiles": "CC(Oc1cccc(Cl)c1)C(=O)O", "note": "(stereo not given)", "activity change": "-6.22% (inactive)"}
{"smiles": "CCCCC(CC)CO[N+](=O)[O-]", "note": "(stereo not given)", "activity change": "-3.42% (inactive)"}
{"smiles": "C[C@]12CC[C@H]3[C@@H](CCC4=CC(=O)CC[C@@H]43)[C@@H]1CC[C@@H]2OC(=O)CCc1ccccc1", "activity change": "20.8% [at 35.3 µM, stronger effect = higher value] (inactive)"}
{"smiles": "Clc1ccc(Cl)c(Cl)c1", "Potency": "inactive"}
{"smiles": "CCC1(C2=NCCN2)Cc2ccccc2O1", "note": "(stereo not given)", "activity change": "-12.8% [at 35.3 µM, stronger effect = higher value] (inactive)"}
{"smiles": "CCOP(=S)(OCC)SCSc1cc(Cl)ccc1Cl", "activity change": "1.31% (inactive)"}
{"smiles": "COC(=O)C1(O)c2ccccc2-c2ccccc21", "activity change": "-18.8% (inactive)"}
{"smiles": "COc1ccc(C(=O)c2c(C)n(CCN3CCOCC3)c3ccccc23)cc1", "activity change": "-7.2% [at 35.3 µM, stronger effect = higher value] (inactive)"}
{"smiles": "CC(C)(C)OOC(C)(C)CCC(C)(C)OOC(C)(C)C", "activity change": "-0.681% (inactive)"}
